Screening data from PubChem.
Only some compounds are listed: those with a hit (about 2.8% of all), similar ones and a draw of the others.
Calpain2 inh – calpain II (pig) inhibition; AID 1236; inhibition, % at 16 µM; hit rate 0.37% among 220,000; purified calpain II, fluorogenic peptide substrate, 30 min;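 active = inhibition above about 50%, limit read from the data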
Mcl-1 Bim block – human Bim-Mcl-1 interaction inhibition; Q07820; inhibition, % at 10 µM; Bead-based flow cytometry, Bim peptide-Mcl-1 binding; hit rate 0.1% among 190,000; in the data active = inhibition above about 40%;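 note: 0% = no compound tracer wells and 100% = peptide blocker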
Target sequence (Q07820 whole entry, looked up): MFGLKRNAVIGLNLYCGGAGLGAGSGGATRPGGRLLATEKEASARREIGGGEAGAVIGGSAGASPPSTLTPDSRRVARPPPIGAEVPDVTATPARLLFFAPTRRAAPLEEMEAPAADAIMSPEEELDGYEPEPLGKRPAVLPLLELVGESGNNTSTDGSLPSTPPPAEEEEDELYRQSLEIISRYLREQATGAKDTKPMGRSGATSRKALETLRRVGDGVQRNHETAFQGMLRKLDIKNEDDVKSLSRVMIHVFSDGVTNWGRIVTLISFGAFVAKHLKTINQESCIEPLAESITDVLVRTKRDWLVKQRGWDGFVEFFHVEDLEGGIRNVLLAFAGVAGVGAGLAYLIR
Mcl1 Bid PPI – disrupts binding of human Mcl-1 to Bid peptide | TR-FRET Mcl-1/Bid-Dy647 peptide binding, 1536-well | inhibition, % at 21.7 µM | hit rate 0.97% among 220,000;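 active = compounds that cut the binding signal by more than half at the single screening dose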;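 note: His-tagged Mcl-1 with europium anti-His antibody binding Bid BH3 peptide; 0% = Mcl-1 plus peptide wells and 100% = peptide-only wells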
L929 necroptosis – L929 zVAD cell death inhibition. AID 1377. L929 zVAD necroptosis rescue, ATP luminescence, 24 h; with zVAD 60 µM. hit rate 0.38% among 220,000. viability rescue, % at 10 µM;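 active = activation, scaled between plate controls, above about 75%, limit read from the data; inactive = activation under that limit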;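 note: 0% = zVAD with DMSO and 100% = DMSO alone without zVAD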
Mcl1-Noxa inh – disrupts binding of human Mcl-1 to Noxa peptide | hit rate 1.5% among 220,000 | inhibition, % at 21.7 µM | AID 1022 | TR-FRET Mcl-1/Noxa peptide binding, 2 h | Q07820;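 active = compounds that cut the protein-peptide binding signal by more than 50% relative to plate controls in a single-dose test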;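 note: His-tagged Mcl-1 with rhodamine Noxa BH3 peptide and terbium anti-His antibody; 0% = Mcl-1 plus Noxa peptide wells and 100% = peptide-only wells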
TNF necrop inh – inhibitors of TNF-alpha induced necroptosis in Jurkat FADD-/- cells | Jurkat FADD-/- TNF necroptosis rescue, ATP luminescence, 24 h; 0 = TNF only, 100 = no-TNF cells | activation (protection from cell death), % at 10 µM | hit rate 0.068% among 220,000 | AID 463075;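 active = activation, meaning protection from cell death, of at least 50% relative to plate controls; inactive = activation below 50%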;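 note: necroptosis triggered by 40 ng/mL TNF-alpha added together with compound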
* hit, by the source's call; / = not tested or not shown.

SMILES	Calpain2 inh	Mcl-1 Bim block	Mcl1 Bid PPI	L929 necroptosis	Mcl1-Noxa inh	TNF necrop inh
COc1cccc(OC)c1-c1nn2c(-c3cc(-c4ccccc4)n[nH]3)nnc2s1	85*	/	-35	0	-34	-6
C/C=C(/C)C(=O)Nc1cccc(C2=NOC3(C2)C[C@@H](C(N)=O)N(C(=O)CC(c2ccccc2)c2ccccc2)C3)c1 (some centres undefined)	-68	/	-15	0	11	0
Cc1c(C(=O)N2c3ccccc3Sc3ccccc32)cccc1[N+](=O)[O-]	47	-2	0	0	12	2
CCCOc1ccc(CCCN=C(N)N)cc1Cl	-3	/	-28	-1	6	-8
C=CCN=C1SC(C)(C)C(=O)N1S(=O)(=O)c1ccc(C)cc1	14	1	-22	1	7	0
CC(=O)Nc1ccc(S(=O)(=O)Nc2nc3ccccc3nc2Nc2ccc3ccccc3c2)cc1	-160	-17	-18	2	32	1
Cc1ccc(NC(=O)NC(=O)CSc2nnc(-c3ccc(Cl)cc3Cl)n2N)c(C)c1	0	-5	11	1	5	2
Cc1oc(-c2ccccc2)cc1C(=O)Nc1ccc(N(C)C)cc1	14	0	6	0	73*	1
COc1cc(/C=C/C(=O)OCC(=O)Nc2ccc(C)cc2[N+](=O)[O-])ccc1O	-22	3	-36	1	55*	-1
CCOc1ccc(/C=C/C2=Cc3c(sc(NC(=O)CSc4n[nH]c(N)n4)c3C#N)C(C)(C)C2)cc1	-31	5	-30	3	7	-24
Cc1ccc(CN2C(=O)CNC2=S)cc1	18	0	-27	0	5	1
Cc1oc2c(O)c(O)ccc2c(=O)c1-c1cnn(-c2ccccc2)c1	8	0	-54	5	56*	-8
N#C/C(=N\Nc1cccc(C(F)(F)F)c1)C(=O)c1ccsc1	38	/	-10	1	8	-4
CC(C)(C)CC(=O)NCCc1csc(-c2ccccc2)n1	-9	/	1	-1	-2	-1
CC(=O)/C(N=Nc1ccc(-n2ccc(C(F)(F)F)n2)cc1)=C(\C)O	93*	/	2	1	6	-1
CC1=NN(c2ccccc2)C(=O)/C1=C/c1cn(C)c2ccccc12	26	/	-1	2	-7	-1
O=C(NCc1csc(-c2cccs2)n1)C1CCCCC1	-10	/	-1	1	20	3
C=CCn1c(SCC(=O)c2ccc(OC)cc2)nnc1C(C)NC(=O)c1cccs1 (centres undefined)	36	-1	1	-1	-2	-1
COC(=O)CCN(C(=O)c1cccc(OC(C)=O)c1)c1ccccn1	8	-4	52*	0	0	-1
O=C(/C=C/c1ccc(Cl)c([N+](=O)[O-])c1)Nc1ccc(N2CCCC2)cc1	-66	-8	-39	1	75*	1
Cc1ccc(-n2nnnc2SCC(=O)Nc2cccc(NC(=O)c3ccco3)c2)cc1C	-35	-3	63*	3	-9	-3
N#Cc1c(NC(=O)c2ccccc2Cl)n(Cc2ccccc2)c2nc3ccccc3nc12	-218	2	41	2	70*	-2
CCn1c(=O)c(C(=O)NCCNCCO)c(O)c2ccccc21	-38	-1	52*	0	11	2
CCCS(=O)(=O)N1CCCC(C(=O)NCCc2ccc(Cl)cc2)C1 (centres undefined)	-8	-2	55*	0	0	-2
Cc1ccc(COc2cccc3c2CCN(Cc2ccc(F)cc2)C3=O)cc1	23	-3	54*	1	12	-2
SMILES	Calpain2 inh	Mcl-1 Bim block	Mcl1 Bid PPI	L929 necroptosis	Mcl1-Noxa inh	TNF necrop inh
Cc1ccc(Nc2c(-c3ccc(C)o3)nc3cnccn23)cc1	-23	-2	-8	0	51*	-4
O=C(N/N=C/c1cc(Br)c(Br)o1)c1ccc2c(c1)OCCO2	-13	/	-10	2	57*	-9
COCCCNC(=O)c1ccc2c3c(onc13)-c1ccccc1C2=O	7	/	-109	-3	55*	-30
COC(=O)c1c(NC(=O)c2ccccc2N(C)S(=O)(=O)c2ccccc2)sc2c1CCCC2	-170	-6	-17	2	-4	-13
CCOC(=O)C1=C(CNCCc2ccc(Cl)cc2)NC(=O)NC1c1ccc2c(c1)OCO2 (centres undefined)	53*	2	9	0	18	0
O=C(c1ccncc1)N1CCN(c2cccc(C(F)(F)F)c2)CC1	-24	0	-24	0	57*	1
COc1cccc(/C=N/NC(=O)COc2cccc3cccnc23)c1O	-62	-1	-38	3	22	0
COc1ccc(OCC(=O)Nc2ccc3oc(-c4ccncc4)nc3c2)cc1	-121	-3	0	2	8	-2
Cc1cc(-c2csc(NC(=O)c3ccc(=O)n(C)n3)n2)c(C)n1CC1CCCO1 (centres undefined)	-47	0	-20	1	54*	-4
Cc1ccc(-n2nc3ccc(NC(=O)c4ccco4)cc3n2)cc1	-490	0	66*	0	1	1
Cc1ccc(N2C(=O)c3cccc4c(N)ccc(c34)C2=O)c2cccnc12	-15	/	-59	-1	-16	-18
CCOC(=O)C1CCN(Cc2ccc(F)cc2)CC1	20	0	51*	1	-14	-1
O=C(O)CN1C(=O)c2ccc(Oc3ccc4c(c3)C(=O)N(CC(=O)O)C4=O)cc2C1=O	29	/	-27	0	11	6
CC(Sc1nnnn1-c1ccc(Cl)cc1)C(=O)NCC(=O)Nc1ccc(F)c(F)c1F (centres undefined)	18	-4	-7	1	13	0
Nc1ncnc2c1ncn2[C@@H]1O[C@H](CO)C[C@@H]1O	-21	-2	7	/	-112	/
Cc1ccc2nc(NC(=O)Cn3cc4c(n3)CCCCC4)sc2c1	20	-4	2	1	12	1
COc1ccc(Cl)cc1NC(=O)/C=C\C(=O)O	-18	0	-11	0	14	1
CC(=O)c1ccc(N2CCN(C(=O)CCCn3c(=S)[nH]c4cc5c(cc4c3=O)OCO5)CC2)cc1	-32	0	55*	-1	35	-3
CC(C)Nc1ccc(C(CC(N)=O)NC(=O)c2ccc(Br)cc2)cc1[N+](=O)[O-] (centres undefined)	-4	/	65*	4	2	2
Cc1ccc(-c2nnc(Cc3ccc(Cl)cc3)o2)cc1	30	40*	-6	1	-21	1
O=C(CC(C(=O)O)c1c[nH]c2ccccc12)c1ccccc1 (centres undefined)	18	-2	82*	1	22	0
